PubChem BioAssay (NCI)
The panel holds about 79,000 compounds, 15% with a hit somewhere; the sample as a whole holds those more often. A number with no mark means an inactive call. Calls of active or inactive are those of the source. No stated cut-off is given here; in the data, active means growth inhibition above about 70%; inactive means the rest. Where a SMILES comes first, the peptide text is derived from it. [ ]: non-standard residue; d: D form. The star is where a group is joined. ξ: configuration not given here. Cbz = O=C(OCc1ccccc1)*; ξK = NCCCCC(N)C(=O)O; NHNH2 = NN*

What was measured:
[1] = NCI Yeast Anticancer Drug Screen. Data for the rad50 strain (AID 155);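 further: 0% = growth of vehicle-only cultures of the same strain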; details: S. cerevisiae rad50 strain growth inhibition, active compounds read high; at 50.0 µM unless noted
In short: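 Yeast carrying a defined DNA repair defect were exposed to test compounds, and growth was compared with vehicle-treated controls to give percent inhibition.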

[2] = NCI Yeast Anticancer Drug Screen. Data for the mec2-1 strain (AID 157); details: S. cerevisiae mec2-1 strain, active compounds read high; at 50.0 µM unless noted
In short: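 Yeast mec2-1 mutant treated with compound. Readout: growth inhibition vs vehicle controls.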

[3] = NCI Yeast Anticancer Drug Screen. Data for the sgs1 mgt1 strain (AID 161);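 further: 0% = growth of cultures given vehicle only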; details: S. cerevisiae sgs1 mgt1 strain, active compounds read high; at 50.0 µM unless noted
In short: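 Read-out: growth inhibition vs vehicle controls. Cells: mutant yeast strain deficient in DNA damage repair.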

[4] = NCI Yeast Anticancer Drug Screen. Data for the cln2 rad14 strain (AID 165);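 further: 0% = growth equal to vehicle treated cultures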; details: S. cerevisiae cln2 rad14 strain, active compounds read high; at 50.0 µM unless noted
In short: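 cln2 rad14 yeast strain; compound exposure; growth inhibition read vs vehicle controls.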

[5] = NCI Yeast Anticancer Drug Screen. Data for the bub3 strain (AID 167); details: S. cerevisiae bub3 mutant strain, active compounds read high; at 50.0 µM unless noted
In short: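 Compounds were applied to a genetically altered yeast strain carrying a cell-cycle control defect. Growth inhibition was scored against vehicle-treated controls.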

[6] = NCI Yeast Anticancer Drug Screen. Data for the mlh1 rad18 strain (AID 175); details: S. cerevisiae mlh1 rad18 strain growth inhibition, active compounds read high; at 50.0 µM unless noted
In short: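 Yeast w/ defined DNA-repair lesions; compound exposure; growth vs vehicle controls → % inhibition.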

Row | Structure (SMILES) | growth inhibition [1] | growth inhibition [2] | growth inhibition [3] | growth inhibition [4] | growth inhibition [5] | growth inhibition [6]
1 | CCN(CC)CCOc1cccc(NC(=O)CN(CC)CC)c1 | -8.2% | -25.8% | 15.3% | 1.4% | 17% | 1.65%
2 | CC(=C/c1ccccc1)/C=C1/NC(=S)NC1=O | -25.6% | -41.9% | -16.4% | -2.7% | -23.4% | -21.4%
3 | CC(C)N1C(=O)NC2C1NC(=O)N2C(C)C (stereo unspecified) (tested in a mixture with another compound) | -14.8% | -5.2% | -1.15% | 22.4% | -12.8% | -3.05%
4 | NC(=O)c1cncn1C1OCC(O)C(O)C1O (stereo unspecified) | 10.2% | 6.4% | 3.85% | -6.8% | 3.1% | -20.2%
5 | Cc1cc(C)c(S)c(C)c1.[Cu+2] | -29.1% | -10.3% | -5.85% | -53.2% | -28.9% | -2.55%
6 | CC(C)(O)CCNc1ncnc2c1ncn2C1OC(CO)C(O)C1O (stereo unspecified) | 2% | -1.75% | 9.7% | -6.8% | 13.9% | 13.8%
7 | CCCCCCn1ncc2c(N)ncnc21 | 10.4% | 6.85% | -1.3% | -4% | 29.8% | -1.3%
8 | CC1=C(c2ccccc2)OC(c2ccccc2)=C[P+]1(c1ccccc1)c1ccccc1 | 97.8% (active) | 99.5% (active) | 99.4% (active) | 99.3% (active) | 99.3% (active) | 99.2% (active)
9 | N#CCCOc1ccc(N)cc1 | 0.55% | -5.2% | 7.15% | 3.75% | 8.65% | 17.6%
10 | CCC1(CC)C(=O)NN(C(=O)c2ccc(Cl)cc2)C1=O | -4.9% | -22.9% | 28.4% | 7.15% | -5.6% | -37.5%
11 | C=CCC1(CN(C)C)CC/C(=C\c2ccc(Cl)cc2)C1=O (stereo unspecified) | 55.2% | 23.6% | 59.8% | 42.2% | 16.3% | 52.5%
12 | Cc1nc(C(Cl)(Cl)Cl)[nH]c(=O)c1SCCO | 12.8% | -15.7% | -9.05% | 10.1% | -2.4% | -6.35%
13 | Oc1ccccc1/C=N/N1C(=S)N(C23CC4CC(CC(C4)C2)C3)C(=Nc2ccccc2)C1=Nc1ccccc1 | -8.55% | -16.2% | -23.2% | 2.35% | -3% | -14.3%
14 | Cc1ccccc1C(=O)c1cccc2cccc(C(=O)c3ccccc3C)c12 | 13% | 0.75% | -10.8% | 7.8% | 10.8% | 1.15%
15 | COC(C(=O)NN)c1ccccc1 (stereo unspecified) | -25.1% | -60.5% | -59.8% | -43.5% | -35.5% | -35.8%
16 | CO/C(=N\N=C\c1ccc(Cl)cc1Cl)c1ccncc1 | -25.9% | -40.4% | -53% | -23.4% | -27.8% | -54.6%
17 | CC1(C)OCC[C@@H]1[Si](C)(C)C | 17.6% | 21.6% | 14.2% | 2.8% | -3.45% | -19.6%
18 | CCN(CC)CCC(=O)c1ccccc1 | -7.5% | -4.25% | -8.45% | -7.25% | -20.1% | -7.85%
19 | CCOC(=O)c1cc(C(O)C(O)C(O)CO)oc1C (stereo unspecified) | 14.6% | 2.1% | -6.45% | -13.1% | 21.9% | 18.1%
20 | Cc1ccnc(NC(=O)CCc2ccccc2)c1 | -11.8% | -16.8% | -10.3% | -31.7% | -13.2% | -5.85%
21 | CCOC(=O)CSc1nc(-c2ccccc2)c(C#N)c(=O)[nH]1 | 3.05% | 1.2% | -5.4% | 13.2% | 2.6% | -61%

Row | Structure (SMILES) | growth inhibition [1] | growth inhibition [2] | growth inhibition [3] | growth inhibition [4] | growth inhibition [5] | growth inhibition [6]
22 | Cc1ccc(NC(=O)Oc2ccc(C#N)cc2)c(C)c1 | 7.45% | -22.8% | -0.9% | 2.05% | -3.35% | 8.9%
23 | CC(=O)c1ccc2c(c1)sc1ccccc12 | 66.9% | -25.3% | -6.4% | -2.25% | 28.5% | 55.9%
24 | O=C(N[C@@H](CSSC[C@H](NC(=O)OCc1ccccc1)C(=O)O)C(=O)O)OCc1ccccc1 | 15.6% | 0.85% | 9.2% | -3.65% | 2.7% | 2.55%
25 | CCN(CC)CC(=O)Nc1cc(Cl)ccc1OC | -4% | -19.8% | -5.75% | -35.3% | 8.9% | -6.25%
26 | NCC(=O)NC(CCCCNC(=O)OCc1ccccc1)C(=O)O (stereo unspecified) (H-Gly-[ξK](Cbz)-OH) | -6.8% | 21% | -10.7% | -3.5% | -20.1% | -22.4%
27 | Cc1ccc(NC(=O)CC/C(CC(=O)C(C)(C)C)=N/NC(=O)c2cc3ccccc3cc2O)cc1C | 27.9% | 21.1% | 0.35% | -0.35% | 28.4% | 14.8%
28 | CCOC(OCC)C1(C)CC=CCC1 (stereo unspecified) | 20.4% | 11.3% | 5.05% | -3.4% | 3.15% | 6.4%
29 | O=P1(O)c2ccccc2Nc2cc(C(F)(F)F)ccc21 | 24.1% | -8.25% | -9.8% | 8.7% | -9.85% | -49.4%
30 | O=C1c2ccccc2C(=O)C1c1ccc2ccccc2n1 | 7.85% | -7.95% | 3.35% | 2.6% | 7.05% | -7.95%
31 | CCCCCCC(=O)OCC(=O)c1ccc(Br)cc1 | 2.85% | 28.2% | 15.2% | -115% | 22.2% | 15%
32 | CN(C)CCOC(=O)C1C2CC3OC(=O)C1C3C2 (stereo unspecified) | -2.4% | -13.6% | 17.5% | -5% | 7.25% | -19.4%
33 | CCCCCCSC(=O)NC(C)=O | -10.3% | -0.95% | 1.4% | -86% | -18.9% | 0%
34 | Oc1cc2c(cc1-c1cc3c(cc1O)OCO3)OCO2 | -21.1% | -15.3% | -5.15% | -41% | -3.2% | 0.55%
35 | CSc1nc(C)cc(Nc2ccc(O)c(CN3CCCCC3)c2)n1 | 19.4% | -20.3% | -27.3% | 10.4% | -32.6% | 2.6%
36 | C=CCNC(=S)NNc1nc(C)cc(=O)[nH]1 | 30.1% | -27.9% | 11.7% | 5.55% | 5.95% | 4.3%
37 | Nc1c(C(=O)O)ccc(O)c1O | 28.9% | 20.5% | 32.2% | 7.95% | 0.95% | 9.8%
38 | CCOC(=O)CCC(NC(=O)OCc1ccccc1)C(=O)NC(CCC(=O)OCC)C(=O)NN (stereo unspecified) (Cbz-Glu(OEt)-Glu(OEt)-NHNH2; configuration not given here) | 2.65% | 7.75% | 2.5% | 11.8% | 23.2% | 27.3%
39 | Nc1ncnc2c1ncn2C1OC(CO)C(NC(=O)C(N)Cc2ccccc2)C1O (stereo unspecified) | 7.2% | -4.7% | -2.8% | -32.3% | 2.15% | -9.5%
40 | CSc1nc(SC)c2cnn(CC3CO3)c2n1 (stereo unspecified) | 44.2% | -15.2% | 60.8% | 11.1% | -20.1% | 39.5%
41 | CCCC1SCC(=O)N1c1nncs1 (stereo unspecified) | 6.5% | 3.5% | -23.2% | -29.1% | -8% | -30.6%
